Results filed as inconclusive are left out. Active and inactive are the calls of the source. Calls follow the shape of the dose curve; as a rule, active = well fitted inhibition curve with a large enough effect; inconclusive = small, poorly fitted or top-dose-only effect; inactive = no such curve, though single readings can be large or run the other way. Where a SMILES comes first, the peptide text is derived from it. [ ]: non-standard residue; d: D form. ξ: configuration not given here. ξPhe(βξ-Me) = CC(c1ccccc1)C(N)C(=O)O; GABA = NCCCC(=O)O
% is scaled to controls: 0 for no effect and ±100 for the full control effect.

For this assay, the system named is Zika virus NS2B-NS3 protease (unlinked complex). Description: Primary screen GU Rhodamine qHTS for Zika virus inhibitors: Unlinked NS2B-NS3 protease assay (AID 1347159). Also: nearly all actives have a fitted effect of over 60% in size. The settings on record: Recombinant ZIKV NS2B-NS3 protease, Rhodamine110 substrate fluorescence; series mostly up to 107 µM; activity change, negative = inhibition: at the top concentration. The gist of the method: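 Noncovalent NS2B hydrophilic domain/NS3 protease complex (25 nM final) in 10 mM Tris-HCl pH 8.0, 0.01% Tween 20, preincubated 15 min with compounds (up to 114 microM), then 1.5 microM Rhodamine110 substrate. Fluorescence change over 15 min fitted to 4-parameter Hill.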
For orientation: Quantitative high-throughput screening tests each substance at several concentrations.
Take `C=C1CCC[C@]2(C)CC[C@@H](C(=C)C(=O)O)[C@H](O)[C@@H]12`: the “activity change, negative = inhibition” value is 17.8% (inactive).

`NCCCNc1ccc(Nc2nccc(Nc3cc(C4CC4)[nH]n3)n2)cc1`: the “activity change, negative = inhibition” value is 0% (inactive).

For the compound `CC[C@H](CO)Nc1nc(NCc2ccc(-c3ccccn3)cc2)c2ncn(C(C)C)c2n1`, the “activity change, negative = inhibition” value is 58% (inactive).

`Cc1cnc(NC(=O)Nc2cc(Br)c(C)cc2OCC2CNCCO2)cn1` (centres undefined): the “activity change, negative = inhibition” value is 71.2% (inactive).

With `CNC12CC3C[C@@](C)(C1)C[C@](C)(C3)C2`, the “activity change, negative = inhibition” value was 12.3% (inactive).

For the compound `CC(=O)C1=C(C)N(c2cccc(C(F)(F)F)c2)C(=O)N[C@H]1c1ccc(C#N)nc1`, the “activity change, negative = inhibition” value was 0% [at 32.5 µM] (inactive).

Turning to `Cc1c(C(=O)N2CCOc3ccc(-c4ccc(N)nc4)cc3C2)ccc(S(C)(=O)=O)c1F`, the “activity change, negative = inhibition” value was 12.5% (inactive).

For the compound `O=[N+]([O-])c1cn2c(n1)OCC(OCc1ccc(OC(F)(F)F)cc1)C2` (centres undefined), the “activity change, negative = inhibition” value is -25.4% (inactive).

With `COc1ccc(C(O)C(C)OC2OC(CO)C(O)C(O)C2O)cc1` (centres undefined), the “activity change, negative = inhibition” value was 23.6% (inactive).

`CC1=CC(=O)CC(C)(C)C1/C=C/C(C)O[C@@H]1O[C@H](CO)[C@@H](O)[C@H](O)[C@H]1O[C@@H]1OC[C@](O)(CO)[C@H]1O` (some centres undefined): the “activity change, negative = inhibition” value was 14.2% [at 57.1 µM] (inactive).

On to `CC12CCC(OC3OC(CO)C(O)C(OC4OC(CO)C(O)C(O)C4O)C3O)CC1=CCC1C2CCC2(C)/C(=C3/COC(=O)C3)CCC12O` (centres undefined), for which the “activity change, negative = inhibition” value was 14% [at 32.5 µM] (inactive).

Consider `CC(C)(C)OC(=O)N1CCC(OCc2nc(-c3ccncc3)no2)CC1`, for which the “activity change, negative = inhibition” value is -1.37% (inactive).

In the case of `COc1cc2ncnc(Nc3ccc(O)cc3)c2cc1OC`, the “activity change, negative = inhibition” value is 19.2% (inactive).

As for `C=C(C)C1CCC2(C(=O)O[C@@H]3O[C@H](CO[C@@H]4O[C@H](CO)[C@@H](O)[C@H](O)[C@H]4O)[C@@H](O)[C@H](O[C@@H]4O[C@@H](C)[C@H](O)[C@@H](O)[C@H]4O)[C@H]3O)CCC3(C(=O)O)C(CCC4C5(C)CCC(O)C(C)(C)C5CCC43C)C12` (some centres undefined), the “activity change, negative = inhibition” value is 13.6% [at 32.5 µM] (inactive).

For the compound `COC(=O)[C@@]1(c2ccc(C)cc2)C[C@H]1CN1CCC(O)(c2ccccc2)CC1`, the “activity change, negative = inhibition” value was 96.2% (inactive).

As for `CC(C)/C=C1\NC(=O)C(C(C)C)n2c1nc1c(c2=O)C=CC=CO1` (centres undefined), the “activity change, negative = inhibition” value was 3.69% (inactive).

As for `CC1NC(=O)CCCNC(=O)C(Cc2c[nH]c3ccccc23)NC(=O)C(C)NC(=O)C(C(C)C)NC(=O)C(C(C)c2ccccc2)NC(=O)C(C(C)C)NC1=O` (stereo not drawn) (cyclo([GABA]AV[ξPhe(βξ-Me)]VAW); configuration not given here), the “activity change, negative = inhibition” value was 0.644% [at 32.5 µM] (inactive).

For the compound `CC(C)(O[C@@H]1O[C@H](CO)[C@@H](O)[C@H](O)[C@H]1O)C(OC(=O)/C=C\c1ccc(O)cc1)C(=O)OCc1ccc(O[C@@H]2O[C@H](CO)[C@@H](O)[C@H](O)[C@H]2O)cc1` (some centres undefined), the “activity change, negative = inhibition” value was 6.11% [at 32.5 µM] (inactive).

As for `O=C(c1cccc(Cl)c1F)N1CCN(Cc2cccc(Nc3nccs3)n2)CC1`, the “activity change, negative = inhibition” value was 4.65% (inactive).

With `CC(C)c1c2cc(-c3ccnc(NC4CCC(NC5CCOCC5)CC4)n3)ccc2nn1C` (centres undefined), the “activity change, negative = inhibition” value was 20.9% (inactive).

In the case of `COc1ccc(-c2ccc3c(N4CCOCC4)nc(N4CC(C)OC(C)C4)nc3n2)cc1CO` (centres undefined), the “activity change, negative = inhibition” value was 9.09% (inactive).

Regarding `CC(C)(C)c1ccc(S(=O)(=O)NCc2ccc(C(=O)Nc3cccnc3)cc2)cc1`, the “activity change, negative = inhibition” value is -11.9% (inactive).

Turning to `NC1(C(=O)NC(CCO)c2ccc(Cl)cc2)CCN(c2ncnc3[nH]ccc23)CC1` (centres undefined), the “activity change, negative = inhibition” value was 76.3% (inactive).

With `O=C1CCC=CC1(O)C(=O)OCc1ccccc1O[C@@H]1O[C@H](CO)[C@@H](O)[C@H](O)[C@H]1O` (some centres undefined), the “activity change, negative = inhibition” value is -18.8% [at 57.1 µM] (inactive).

On to `N#Cc1cc(F)cc(-c2nc(-c3ccccn3)no2)c1`, for which the “activity change, negative = inhibition” value was -2.05% (inactive).

Consider `C=C(C)C(=O)OC1C(OC(C)=O)/C(C=O)=C\CC/C(CO)=C/C2OC(=O)C(=C)C21` (centres undefined), for which the “activity change, negative = inhibition” value is 13.8% [at 57.1 µM] (inactive).

With `COc1ccc(/C=C\C(=O)O)c(O[C@@H]2O[C@H](CO)[C@@H](O)[C@H](O)[C@H]2O)c1`, the “activity change, negative = inhibition” value is 5.33% (inactive).

Take `CC1=CC2/C=C(\C)CC[C@@H](O)[C@@H](O)[C@@H]3O[C@@H]3C(=O)[C@]23C(=O)N[C@@H](CC(C)C)[C@@H]3[C@@H]1C` (some centres undefined): the “activity change, negative = inhibition” value is 9.87% [at 57.1 µM] (inactive).

With `C[C@@H]1O[C@@H](O[C@H]2[C@@H]3C=CO[C@@H](O[C@@H]4O[C@H](CO)[C@@H](O)[C@H](O)[C@H]4O)[C@@H]3[C@@]3(CO)O[C@@H]23)[C@H](OC(=O)/C=C/c2ccc(O)c(O)c2)[C@H](O)[C@H]1O`, the “activity change, negative = inhibition” value is -16.2% [at 32.5 µM] (inactive).

For `CCCCC1CCN(CCCC(=O)c2ccccc2C)CC1`, the “activity change, negative = inhibition” value is 18.6% (inactive).

Turning to `CC(=O)NC1C(OC(C)(C)C2CCC3(C)C=C(C4CCC5C4(C)CC(O)C4OC(C(C)(C)O)CCC45C)CCC3O2)OC(CO)C(O)C1O` (centres undefined), the “activity change, negative = inhibition” value was -13.3% [at 32.5 µM] (inactive).

As for `O=C(CN1C(=O)C2(CCCC2)NCC1c1cc(F)cc(F)c1)Nc1ccc2c(c1)CC1(C2)C(=O)Nc2ncccc21` (centres undefined), the “activity change, negative = inhibition” value was 51.9% (inactive).

As to `NCc1ccc(Nc2ncc(F)c(Nc3ccccc3)n2)cc1`, the “activity change, negative = inhibition” value is 62.2% (inactive).

In the case of `COc1cc2ncnc(Nc3ccc(F)c(Cl)c3)c2cc1NC(=O)/C=C/CN1CCCCC1`, the “activity change, negative = inhibition” value was 195% (inactive).

In the case of `Cc1[nH]c2ccccc2c1CCNC(=O)c1ccccc1F`, the “activity change, negative = inhibition” value was 13.4% (inactive).

With `COC(=O)C1(C)CCC2(C(=O)O)CCC3(C)C(=CCC4C5(C)CC(O)C(OC6OCC(O)C(O)C6O)C(C)(CO)C5CCC43C)C2C1` (centres undefined), the “activity change, negative = inhibition” value was 19.1% [at 32.5 µM] (inactive).

Take `CCOc1ccc(NC(=S)N2CCC(C(O)(c3ccccc3)c3ccccc3)CC2)cc1`: the “activity change, negative = inhibition” value is 19.5% (inactive).

On to `O=C(CC(c1ccccc1)c1ccccc1)N1CCN(C(c2ccccc2)c2ccccc2)CC1`, for which the “activity change, negative = inhibition” value is -13.4% (inactive).

As for `C=C1C(O)CC2C(C(=O)O)=COC(O[C@@H]3O[C@H](COC(=O)/C=C/c4ccc(O)cc4)[C@@H](O)[C@H](O)[C@H]3O)C12` (some centres undefined), the “activity change, negative = inhibition” value was 16.1% [at 57.1 µM] (inactive).
